CYP2C19 inh: blockers of cytochrome P450 2C19 activity – biochemical, luminescence, ADME assay, primary screen; CYP2C19 Supersomes, luciferin-H EGE luminescence, 30 min; inhibition, % at 5 µM; 21% of 96,000 active; AID 778, 2007;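 active = CYP2C19 inhibition above a set limit at 5 µM in the primary screen, cut at about 50% in these data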;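 note: plate controls were negative control wells for no effect and 2.5 mM tranylcypromine positive control for full effect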
CYP2C19 act: human CYP2C19 activators, primary screen, biochemical, luminescence | recombinant CYP2C19, luciferin-H EGE luminescence; stronger effect = higher value; 0 = fully inhibited enzyme, 1 = untreated enzyme | activation factor at 5 µM | 96,000 tested, under 10 active;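 active = activation factor of at least 2 at 5 µM in the primary screen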;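 note: 0 = wells with 2.5 mM tranylcypromine and 1 = vehicle-only wells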
CYP2C9 inh: blockers of cytochrome P450 2C9 activity – biochemical, luminescence, ADME assay, primary screen | inhibition, % at 5 µM | CYP2C9 Supersomes, luciferin-H conversion | P11712 | 20% of 96,000 active;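 active = blocking of liver enzyme CYP2C9 beyond about 50% at 5 µM, limit read from the data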
Target sequence (P11712 whole entry, looked up): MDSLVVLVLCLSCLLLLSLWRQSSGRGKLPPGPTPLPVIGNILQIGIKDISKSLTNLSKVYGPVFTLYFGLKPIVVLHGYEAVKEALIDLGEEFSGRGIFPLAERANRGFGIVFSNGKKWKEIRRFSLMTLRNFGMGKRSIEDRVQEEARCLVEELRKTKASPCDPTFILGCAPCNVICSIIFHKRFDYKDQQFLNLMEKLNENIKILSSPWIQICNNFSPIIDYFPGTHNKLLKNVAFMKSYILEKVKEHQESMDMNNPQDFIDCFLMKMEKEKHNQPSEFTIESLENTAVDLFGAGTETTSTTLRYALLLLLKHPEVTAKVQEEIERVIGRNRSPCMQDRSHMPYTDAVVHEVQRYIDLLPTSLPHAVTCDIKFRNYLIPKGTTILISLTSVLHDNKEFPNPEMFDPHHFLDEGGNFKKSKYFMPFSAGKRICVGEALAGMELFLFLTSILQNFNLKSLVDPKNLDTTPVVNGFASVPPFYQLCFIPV
Measles CPE: compounds protecting cells from measles virus cytopathic effect, primary screen, measles RdRp inhibitor project, single point, MLSMR library, absorbance | Measles virus-infected cells, CPE protection | protection (pct of control), % at 4 µM | 1.5% of 140,000 active | AID 841, 2007; in the data active = protection mostly above about 24%, no sharp cut-off; inactive = mostly below about 26%
CYP2C9 activ: human CYP2C9 activators, primary screen, biochemical, luminescence | AID 1024, 2008 | 1.4% of 96,000 active | activation factor at 5 µM | Cytochrome P450 2C9 (Homo sapiens), P11712 | recombinant CYP2C9, luciferin-H conversion; stronger effect = higher value; factor 1 = untreated enzyme, 0 = blocked;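 active = activation factor of 2 or more for CYP2C9 at a 5 µM dose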;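 note: 0 = sulfaphenazole-blocked wells and 1 = vehicle-only wells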
The depositor's hits bear a star; x = no result shown. Hits are enriched below; roughly 22% of the tested compounds scored in any of these assays.

SMILES	CYP2C19 inh	CYP2C19 act	CYP2C9 inh	Measles CPE	CYP2C9 activ
O=P(Cc1ccccc1)(c1ccccc1)c1ccccc1	x	x	x	7.3	x
CSc1nc(-c2ccco2)nn1S(=O)(=O)c1ccc(C)cc1	67.8*	0.3	69.6*	5.4	0.3
CCCN(CC(=O)Nc1ccc(Cl)cc1Cl)C(=O)/C=C/c1ccco1	x	x	x	5.6	x
Cc1cc(C)c2c(=O)c3c(oc2c1)C(=O)N(CCO)C3c1cccc(O)c1 (stereo not drawn)	50.3*	0.5	53.5*	3.2	0.5
O=C1c2ccccc2C(=O)N1Cc1nc(-c2ccccc2)no1	49.3	0.5	14.0	x	0.9
CCOC(=O)c1ccc(Nc2nc(=O)c3cccnc3s2)cc1	1.1	1	49.6	70.7*	0.5
O=C(/C=C/c1ccco1)N1CCN(C/C=C/c2ccccc2)CC1	x	x	x	10.8	x
COc1ccc(C(=O)OCC(=O)NCc2ccco2)cc1OC	-4.5	1	-10.3	2.5	1.1
CC1CCN(S(=O)(=O)c2ccc(Br)s2)CC1	95.2*	0	42.7	16.0	0.6
CCC(C)C(=O)N1c2ccccc2C(=C2SC(C(=O)OC)=C(C(=O)OC)S2)C(=S)C1(C)C (stereo not drawn)	76.0*	0.2	71.8*	6.7	0.3
COc1ccc(C(C)(C)C)cc1S(=O)(=O)N1CCN(C)CC1	22.7	0.8	-96.6	0.1	2*
Cc1ccc(-c2nn(-c3ccccc3)cc2C2CC(c3cccs3)=NN2C(=O)CCCC(=O)O)cc1 (stereo not drawn)	8.7	0.9	61.2*	20.5	0.4
COc1ccc(-c2nnc(SCC(=O)NC(=O)NCc3ccco3)o2)cc1	52.5*	0.5	-18.2	22.8	1.2
Cc1nn(-c2ccccc2)c2sc(C(=O)OCN3C(=O)c4ccccc4C3=O)cc12	23.7	0.8	16.5	x	0.8
Cc1ccc2c(C)c(C(=O)Nc3cccnc3)oc2c1	48.6	0.5	52.5*	13.2	0.5
COc1ccc(-n2ccnc2SCC(=O)Nc2ccccc2)cc1	59.9*	0.4	59.5*	21.6	0.4
C/C(=N\NC(=O)c1ccn(C)n1)c1cccc(NC(=O)c2ccncc2)c1	x	x	x	14.1	x
Cc1nc2ccc(NC(=O)c3ccc(F)c(S(=O)(=O)N4CCOCC4)c3)cc2s1	17.7	0.8	27.0	11.2	0.7
O=C(CCSc1nc(-c2ccc3c(c2)OCO3)cc(C(F)(F)F)n1)NCc1ccco1	69.1*	0.3	65.2*	10.1	0.3
O=C(Nc1ccc2c(c1)CCC2)c1ccc(F)c(S(=O)(=O)N2CCOCC2)c1	x	x	x	23.8	x
CCn1nc(C(=O)OCc2c(C)noc2C)c2ccccc2c1=O	-35.3	1.4	76.1*	30.2	0.2
COc1cc(NC(=O)CN2CCN(Cc3ccc4c(c3)OCO4)CC2)cc(OC)c1	49.4	0.5	46.7	4.2	0.5
CN(C)c1ccc(-c2nn3c(-c4ccc(Cl)cc4)nnc3s2)cc1	19.8	0.8	31.2	27.2	0.7
COc1ccc(NC(=O)CCCC(=O)OCC(F)(F)C(F)F)cc1	41.4	0.6	9.4	x	0.9
O=C(CSC1=NCCS1)Nc1cccc2ccccc12	19.7	0.8	2.9	11.4	1
SMILES	CYP2C19 inh	CYP2C19 act	CYP2C9 inh	Measles CPE	CYP2C9 activ
CCOC(=O)c1c(C)c(C(=O)NCCCOC(C)C)c(C)n1C	39.9	0.6	-48.5	3.0	1.5
Cc1[nH]nc2ncc(C(=O)c3cc(F)ccc3O)cc12	58.2*	0.4	-9.5	4.5	1.1
CCOC(=O)c1sc2ncn(C(C)C(=O)OCC)c(=O)c2c1C (stereo not drawn)	81.2*	0.2	74.8*	3.8	0.3
CCC(C)C(NC(=O)C1CCC(C)CC1)C(=O)NC(CCSC)C(=O)OC (stereo not drawn)	0.5	1	-3.9	23.1*	1
COc1ccc(CNC(=O)CN(Cc2ccccc2)S(=O)(=O)c2ccc(Cl)cc2)cc1	99.5*	0	96.1*	5.4	0
COc1ccccc1-c1cc(C(=O)NCc2ccco2)no1	14.1	0.9	-88.7	2.9	1.9
Cc1cccc(Cn2c(Sc3nc(C)cs3)nc3c2c(=O)[nH]c(=O)n3C)c1	7.6	0.9	1.4	6.7	1
Cc1cc(C)n(-c2nc3ccccc3c(=O)n2OCc2ccc(F)cc2)n1	98.8*	0	50.2*	23.8	0.5
Cc1cccc(CCNC(=O)C2CCC(=O)N2Cc2ccc(F)cc2)c1 (stereo not drawn)	15.0	0.8	22.2	14.4	0.8
CCCCCCOC(=O)C(C#N)c1nc2ccccc2nc1N1CCN(C)CC1 (stereo not drawn)	30.4	0.7	0.4	10.7	1
Cc1ccc(NC(=O)CSc2nc(-c3ccco3)cc(C(F)(F)F)n2)cc1C	x	x	x	4.5	x
Cc1n[nH]c(C)c1CCc1nc2c3ccccc3nc(SCC(N)=O)n2n1	-5.8	1.1	17.3	4.6	0.8
CCCOc1cccc(NC(=O)c2cc(C)oc2C)c1	16.0	0.8	9.4	9.5	0.9
COc1cccc(NC(=O)CSc2nccn2-c2cccc(OC)c2)c1	61.0*	0.4	26.3	3.6	0.7
Cn1c(=O)oc2cc(S(=O)(=O)N3CCCC(C(=O)N4CCc5ccccc5C4)C3)ccc21 (stereo not drawn)	91.4*	0.1	47.6	3.2	0.5
O=C(/C=C/c1cc([N+](=O)[O-])ccc1OC(F)F)Nc1cccc2ccccc12	x	x	x	15.6	x
O=P(CCCCCCCCCP(=O)(c1ccccc1)c1ccccc1)(c1ccccc1)c1ccccc1	80.1*	0.2	99.1*	7.8	0
O=S(=O)(c1ccc(Br)s1)N1CCCCC1	72.6*	0.3	-6.0	9.8	1.1
CCC(=NC(C)c1ccccc1)c1c(O)n(C)c(=O)n(C)c1=O (stereo not drawn)	67.8*	0.3	55.6*	23.0	0.4
O/N=C(/CCc1ccccc1)C1(O)CCCCC1	80.9*	0.2	59.4*	7.7	0.4
CCOC(=O)N1CCN(CC(O)COc2ccc(C)cc2C(C)(C)C)CC1 (stereo not drawn)	x	x	x	4.2	x
COc1ccc(N(C(=O)Cn2nnc3ccccc32)C(C(=O)NCc2ccco2)c2ccc(C)o2)cc1 (stereo not drawn)	68.2*	0.3	58.2*	9.6	0.4
Cc1ccc(/C=C2/C(=O)N=C(N)N2C)s1	x	x	x	4.8	x
COCCNC(=O)CSc1nc2ccccc2c(=O)n1CC1CCCO1 (stereo not drawn)	22.5	0.8	17.3	3.8	0.8
CC1CCN(C(=S)c2ccccc2O)CC1	94.4*	0.1	29.0	0.1	0.7
CCc1cc(=O)oc2cc(OCC(=O)N3CCc4ccccc43)ccc12	19.2	0.8	7.0	x	0.9
COc1ccc(NS(=O)(=O)c2ccc(NS(=O)(=O)c3ccc(C)cc3)cc2)nn1	-3.0	1	66.1*	2.5	0.3
CN(CC(=O)N1CCCC1)S(=O)(=O)c1cc(Cl)ccc1Cl	19.1	0.8	-141.0	20.7	2.4*
CCOc1ccccc1C1C(C(=O)OC)=C(N)OC2=C1C(=O)CCC2 (stereo not drawn)	93.4*	0.1	69.5*	4.9	0.3
COc1ccc(OC)c(CNc2nc3ccccc3n2CCN2CCCCC2)c1	54.7*	0.5	16.7	10.9	0.8

Screening data as filed in PubChem.
